In PubChem BioAssay:
Activity calls are given as the source filed them. Unless noted, how the calls were made is not given here.

Key:
[1] = anti-His antibody binders, primary screen, artefact control for SMM control protein annotation, biochemical, small-molecule microarray, 635 nm fluorescence (AID 1128); conditions: anti-His Alexa647 antibody binding, higher = more signal;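 further: score merges feature fluorescence with signal-to-noise for each printed compound spot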
[2] = system: Human papillomavirus type 1a E7 protein (residues 1-88); test: HPV1a E7 small-molecule binders, primary screen, biochemical, small-molecule microarray, residues 1-88, 635 nm (AID 1129); conditions: small-molecule microarray binding, fluorescence 635 nm; higher = more signal
[3] = biological target: Focal adhesion kinase 1 (Homo sapiens) (UniProt Q05397); test: small-molecule microarray binders of FAK, primary screen, biochemical, 635/667 nm fluorescence, BSA, DTT (AID 1130); conditions: PTK2 binding, 635 nm fluorescence, higher = more signal;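 further: composite of spot emission at 667 nm and signal to noise over triplicate slides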
Focal adhesion kinase 1 (Homo sapiens), sequence (Q05397 whole entry, looked up): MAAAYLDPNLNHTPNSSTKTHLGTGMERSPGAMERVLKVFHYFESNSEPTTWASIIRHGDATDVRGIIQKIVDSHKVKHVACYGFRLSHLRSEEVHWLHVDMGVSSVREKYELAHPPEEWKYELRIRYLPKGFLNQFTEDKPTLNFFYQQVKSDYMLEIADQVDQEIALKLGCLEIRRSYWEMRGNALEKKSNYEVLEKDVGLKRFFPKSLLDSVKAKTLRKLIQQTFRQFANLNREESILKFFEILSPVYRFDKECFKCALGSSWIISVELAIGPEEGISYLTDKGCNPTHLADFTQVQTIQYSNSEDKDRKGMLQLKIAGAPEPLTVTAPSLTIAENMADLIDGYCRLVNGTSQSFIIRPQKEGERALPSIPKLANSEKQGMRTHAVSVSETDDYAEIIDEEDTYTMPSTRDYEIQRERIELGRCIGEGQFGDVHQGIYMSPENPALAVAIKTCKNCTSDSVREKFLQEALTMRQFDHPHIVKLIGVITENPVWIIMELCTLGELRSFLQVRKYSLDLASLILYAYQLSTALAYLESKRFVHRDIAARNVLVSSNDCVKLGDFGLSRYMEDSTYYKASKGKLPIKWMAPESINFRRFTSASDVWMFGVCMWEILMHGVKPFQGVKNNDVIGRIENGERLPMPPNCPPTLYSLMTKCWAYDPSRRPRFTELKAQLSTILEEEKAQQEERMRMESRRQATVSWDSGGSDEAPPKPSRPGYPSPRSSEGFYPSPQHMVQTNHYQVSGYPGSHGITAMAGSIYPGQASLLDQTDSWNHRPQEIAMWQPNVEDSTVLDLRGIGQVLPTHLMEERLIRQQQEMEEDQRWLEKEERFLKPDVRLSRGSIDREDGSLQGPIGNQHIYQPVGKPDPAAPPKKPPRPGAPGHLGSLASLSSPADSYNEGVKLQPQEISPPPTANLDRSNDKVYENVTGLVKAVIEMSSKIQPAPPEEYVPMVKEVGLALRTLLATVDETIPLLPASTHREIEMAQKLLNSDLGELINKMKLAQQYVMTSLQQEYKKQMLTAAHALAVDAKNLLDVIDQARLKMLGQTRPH

[4] = system: Fibrinogen (Alexa647-labelled); test: fibrinogen binders on compound microarrays, profiling panel, artefact control for SMM control-protein annotation, biochemical, small-molecule microarray, 635/667 nm fluorescence (AID 1131); conditions: fibrinogen-A647 binding fluorescence, higher = more signal;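 further: z-score merges 667 nm fluorescence with per-spot signal-to-noise over triplicate slides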
[5] = biological target: Follistatin (Homo sapiens) (UniProt P19883); test: follistatin binders on small-molecule microarrays, primary screen, biochemical, small-molecule microarray, 635/667 nm fluorescence (AID 1132); conditions: FST binding, 635 nm fluorescence, higher = more signal
Follistatin (Homo sapiens), sequence (P19883 whole entry, looked up): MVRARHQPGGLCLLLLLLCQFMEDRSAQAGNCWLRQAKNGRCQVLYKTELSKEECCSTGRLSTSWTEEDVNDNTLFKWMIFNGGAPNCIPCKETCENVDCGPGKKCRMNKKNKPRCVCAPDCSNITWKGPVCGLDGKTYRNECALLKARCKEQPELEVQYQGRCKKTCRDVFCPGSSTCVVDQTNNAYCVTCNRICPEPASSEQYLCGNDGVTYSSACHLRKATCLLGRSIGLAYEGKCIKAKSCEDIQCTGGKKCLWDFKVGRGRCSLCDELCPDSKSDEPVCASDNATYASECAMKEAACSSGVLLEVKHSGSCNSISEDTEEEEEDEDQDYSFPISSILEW

[6] = biological target: Fibroblast growth factor 2 (Homo sapiens) (UniProt P09038); test: FGF2 binders on small-molecule microarrays, primary screen, biochemical, small-molecule microarray, 635/667 nm fluorescence (AID 1133); conditions: small-molecule microarray binding, FGF2, fluorescence 635/667; higher = more signal
Fibroblast growth factor 2 (Homo sapiens), sequence (P09038 whole entry, looked up): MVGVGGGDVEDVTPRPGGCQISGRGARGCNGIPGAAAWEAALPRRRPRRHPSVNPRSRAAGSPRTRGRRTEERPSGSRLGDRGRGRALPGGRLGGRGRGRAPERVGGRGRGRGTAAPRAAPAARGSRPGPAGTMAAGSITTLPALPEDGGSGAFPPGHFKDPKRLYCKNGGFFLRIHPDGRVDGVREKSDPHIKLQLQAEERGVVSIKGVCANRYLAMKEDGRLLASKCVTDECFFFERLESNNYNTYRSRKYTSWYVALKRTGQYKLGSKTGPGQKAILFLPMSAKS

[7] = mitochondrial membrane potential change in A549 cells, profiling panel, cell-based, JC-1 fluorescence, basal, 24 h, 100 nL (AID 1138); conditions: higher = more signal;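 further: A549 lung adenocarcinoma cells under basal conditions with no added stimulus; test concentration not given here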
[8] = system: Lefty1; test: Lefty1 binders on small-molecule microarrays, primary screen, biochemical, small-molecule microarray, 635/667 nm fluorescence (AID 1139); conditions: small-molecule microarray binding, fluorescence 635/667; higher = more signal
[9] = system: wheat germ agglutinin (Triticum aestivum), Alexa647-labelled; test: wheat germ agglutinin binders on compound microarrays, profiling panel, artefact control for SMM control-protein annotation, biochemical, small-molecule microarray, 635/667 nm fluorescence (AID 1140); conditions: WGA-A647 binding, 635 nm fluorescence, higher = more signal;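 further: score merges 667 nm feature emission with signal to noise over triplicate slides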
[10] = biological target: Luciferin 4-monooxygenase (Photinus pyralis) (UniProt P08659); test: firefly luciferase enzyme inhibitors, primary screen, biochemical, luminescence, purified enzyme, 2006 set (AID 1141); conditions: SteadyGlo luminescence, 30 min, higher = more signal, called active from +8 up or from −8 down;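 further: cell-free assay with purified firefly luciferase at 100 ng per well in PBS; test concentration not given here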
Luciferin 4-monooxygenase (Photinus pyralis), sequence (P08659 whole entry, looked up): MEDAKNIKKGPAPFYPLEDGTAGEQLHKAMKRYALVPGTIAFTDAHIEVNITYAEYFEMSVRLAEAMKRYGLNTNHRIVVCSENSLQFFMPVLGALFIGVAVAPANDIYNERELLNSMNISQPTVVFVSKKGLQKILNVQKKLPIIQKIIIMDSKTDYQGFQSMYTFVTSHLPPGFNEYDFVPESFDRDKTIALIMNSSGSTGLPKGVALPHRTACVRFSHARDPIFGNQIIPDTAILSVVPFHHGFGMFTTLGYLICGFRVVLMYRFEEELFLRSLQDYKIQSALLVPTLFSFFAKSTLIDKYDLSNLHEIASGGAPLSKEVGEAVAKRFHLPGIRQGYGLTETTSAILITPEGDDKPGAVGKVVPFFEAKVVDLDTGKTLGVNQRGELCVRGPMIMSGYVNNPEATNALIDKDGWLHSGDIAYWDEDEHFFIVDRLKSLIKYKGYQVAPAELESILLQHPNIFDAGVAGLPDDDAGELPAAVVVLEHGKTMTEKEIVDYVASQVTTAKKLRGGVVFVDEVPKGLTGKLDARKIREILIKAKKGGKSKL

[11] = system: Wnt5a (protein binding on small-molecule microarray); test: Wnt5a binders on small-molecule microarray, primary screen, biophysical, 635/667 nm fluorescence (AID 1142); conditions: 635 nm fluorescence, higher = more signal;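 further: fluorescence read at 667 nm with signal to noise per printed feature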
[12] = cell viability in Huh7 cells, primary screen, cytotoxicity control for HCV replication inhibitor project, CellTiter-Glo luminescence, basal, 48 h (AID 1143); conditions: Huh7 HCV replicon, higher = more signal, called active from +8 up or from −8 down;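 further: Huh7 hepatoma cells carrying a hepatitis C replication reporter with no stimulus; test concentration not given here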
[13] = P. aeruginosa biofilm formation inhibitors, primary screen, PAO1 strain, BacTiter-Glo luminescence, LB-PBS (AID 1144); conditions: 12 h, higher = more signal
[14] = CREB reporter modulators without forskolin, primary screen, cell-based, PC12, CRE-LacZ reporter, unstimulated (AID 1145); conditions: no forskolin, luminescence, 4.5 h, higher = more signal, called active from +8 up or from −8 down
[15] = CREB reporter modulators under forskolin, primary screen, cell-based, PC12, CRE-LacZ reporter, forskolin-stimulated (AID 1146); conditions: luminescence, 4.5 h, higher = more signal, called active from +8 up or from −8 down;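 further: PC12 cells with 6xCRE LacZ reporter stimulated by forskolin 10 µM; beta-galactosidase reporter signal reflecting CREB driven transcription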
[16] = biological target: Streptavidin (Streptomyces avidinii) (UniProt P22629); test: streptavidin binders on small-molecule microarray, primary screen, artefact control for SMM compound annotation, biophysical, 635/667 nm fluorescence (AID 1147); conditions: streptavidin binding, higher = more signal;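 further: signal reflects streptavidin binding to arrayed compounds as a control protein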
Streptavidin (Streptomyces avidinii), sequence (P22629 whole entry, looked up): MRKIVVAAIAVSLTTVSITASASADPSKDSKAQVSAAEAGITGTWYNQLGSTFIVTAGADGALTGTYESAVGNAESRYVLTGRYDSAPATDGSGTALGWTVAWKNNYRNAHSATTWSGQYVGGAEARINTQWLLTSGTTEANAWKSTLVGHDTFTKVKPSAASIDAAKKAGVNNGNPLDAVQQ

[17] = small-molecule binders of probe aInhba, primary screen, biochemical, small-molecule microarray, 635/667 nm fluorescence (AID 1148); conditions: higher = more signal;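 further: score merges 667nm spot fluorescence with signal-to-noise for antibody binding to printed compounds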
[18] = biological target: Torsin-1A (Homo sapiens) (UniProt O14656); test: torsin A binders from cell lysate, primary screen, small-molecule microarray, wild-type, 635/667 nm (AID 1149); conditions: COS7 hTOR1A-WT lysate, 635 nm fluorescence, higher = more signal
Torsin-1A (Homo sapiens), sequence (O14656 whole entry, looked up): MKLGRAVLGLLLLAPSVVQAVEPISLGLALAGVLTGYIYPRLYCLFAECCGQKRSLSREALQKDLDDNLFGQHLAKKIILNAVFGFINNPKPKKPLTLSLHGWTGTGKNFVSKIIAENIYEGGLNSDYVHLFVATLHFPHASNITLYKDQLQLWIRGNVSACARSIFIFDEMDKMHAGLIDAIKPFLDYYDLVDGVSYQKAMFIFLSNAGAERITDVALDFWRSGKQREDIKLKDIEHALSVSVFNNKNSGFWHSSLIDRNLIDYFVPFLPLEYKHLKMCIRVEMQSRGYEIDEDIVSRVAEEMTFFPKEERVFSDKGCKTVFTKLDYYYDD

[19] = biological target: Torsin-1A (Homo sapiens) (UniProt O14656); test: small-molecule binders of mutant TOR1A in lysate, primary screen, cell lysate, small-molecule microarray, COS7 lysate, 635/667 nm fluorescence (AID 1150); conditions: COS7 hTOR1A mutant lysate, 635 nm fluorescence, higher = more signal;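 further: score pools 667 nm emission and signal to noise measuring lysate protein binding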
[20] = system: Sonic hedgehog protein (Shh); test: small-molecule binders of Shh protein, primary screen, biochemical, small-molecule microarray, 635/667 nm fluorescence (AID 1151); conditions: small-molecule microarray binding, 635 nm fluorescence; higher = more signal;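 further: Shh protein binding to compounds spotted on small-molecule microarray slides; score combines spot fluorescence intensity with signal-to-noise across triplicate slides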

SMILES	composite z-score [1]	composite z-score [2]	composite z-score [3]	composite z-score [4]	composite z-score [5]	composite z-score [6]	z-score [7]	composite z-score [8]	composite z-score [9]	z-score [10]	composite z-score [11]	z-score [12]	z-score [13]	z-score [14]	z-score [15]	composite z-score [16]	composite z-score [17]	composite z-score [18]	composite z-score [19]	composite z-score [20]
CN(C)CCCC[C@@H]1NC(=O)[C@@H]2C[C@H](C(=O)NCc3ccc(F)cc3)[C@H](c3ccc(O)cc3)N2C1=O	0.0971	0.0709	-0.103	0.348	1.45	1.91	0.0539	0.748	-0.0665	0.144 (inactive)	0.939	0.0109 (inactive)	-0.886 (inactive)	0.557 (inactive)	-0.636 (inactive)	-0.574	0.305	0.704	0.249	2.28
COc1ccc([Si](C)(C)[C@H]2[C@H](CCO)O[C@@]3(C(=O)N(Cc4ccccc4)c4ccc(N(C=O)c5ccccc5)cc43)[C@@H]2C)cc1	0.359	0.644	0.274	0.605	0.919	0.25	0.821	1.01	0.153	0.457 (inactive)	0.078	-6.74 (inactive)	-0.862 (inactive)	2.08 (inactive)	-0.993 (inactive)	0.593	0.122	-0.0549	0.865	1.52
CC#CCO[Si](C#CCCCCCC)(C(C)C)C(C)C	-0.19	-0.419	-0.103	-1.49	-2.99	-2.42	-0.996	-1.93	0.064	0.944 (inactive)	-1.15	-1.03 (inactive)	-1.06 (inactive)	-0.374 (inactive)	2.09 (inactive)	-2.45	-0.288	-1.46	-1.03	-1.62
CN(C)CCCNC(=O)[C@@H]1c2ccccc2C(=O)N(C2Cc3ccccc3C2)[C@H]1c1ccc(CO)cc1	0.0265	1.11	0.726	0.784	0.27	-0.139	2.07	-0.199	0.164	-0.825 (inactive)	-0.128	-0.701 (inactive)	0.491 (inactive)	-0.502 (inactive)	-1.14 (inactive)	0.359	0.217	0.798	0.802	0.318
CC(C)C[C@@H]1NC(=O)[C@H]2C[C@@H](C(=O)NCCCCCCNC(=O)CS)[C@@H](c3ccc(O)cc3)N2C1=O	2.26	1.22	0.87	0.0675	1.3	1.78	-1.02	0.543	0.0059	-0.938 (inactive)	0.472	1.03 (inactive)	-1.02 (inactive)	-0.805 (inactive)	-0.732 (inactive)	-0.406	-0.179	1	0.766	1.84
C[C@@H](OCc1ccccc1)C1NC(=O)[C@@]23C(=O)N[C@@H](Cc4ccccc4)C2[C@H](C)[C@@]2(C)O[C@H]2C3/C=C/C/C=C\CNC(=O)[C@H](Cc2ccccc2)NC1=O (stereo not given in full)	0.276	-0.197	-0.422	0.569	0.793	0.803	-0.227	0.557	-0.228	-3.26 (inactive)	-0.0187	-3.97 (inactive)	0.541 (inactive)	5.48 (inactive)	-0.164 (inactive)	-0.85	0.0131	-0.258	0.293	1.07
[N-]=[N+]=Nc1ccccc1[C@@H]1OC(c2ccc(OCCCO)cc2)=N[C@]1(Cc1ccccc1)C(N)=O	1.91	0.445	0.474	0.899	0.207	-0.425	1.86	-0.188	0.619	-8.14 (active)	-0.0757	-2 (inactive)	-0.0461 (inactive)	0.195 (inactive)	-1.49 (inactive)	0.533	0.451	0.245	0.305	-0.0762
COCCOC(=O)N1C(=O)[C@@]2(c3ccccc31)[C@H](C(=O)N1CCCCCCC1)[C@H]1C(=O)O[C@H](c3ccccc3)[C@H](c3ccccc3)N1[C@@H]2c1ccc(O)cc1	0.578	1.21	1.01	0.842	1.41	1.74	0.0314	1.69	1.25	0.047 (inactive)	1.21	-2.11 (inactive)	-1.14 (inactive)	-1.15 (inactive)	-1.03 (inactive)	2.17	2.13	2.14	2.57	2.17
C#CCN=C(N)N	0.468	0.611	-0.0375	0.802	0.785	0.388	-0.317	0.858	0.299	0.523 (inactive)	0.0311	-0.347 (inactive)	0.214 (inactive)	-0.0247 (inactive)	-0.055 (inactive)	0.314	0.0797	1.7	0.832	0.666
